Laboratory results from PubChem BioAssay (NCATS).
Records with an inconclusive call do not appear. Activity calls are given as the source filed them. The call rests on the fitted dose curve; in most records, active means well fitted cell-killing curve with a large enough effect; inconclusive means small, poorly fitted or top-dose-only effect, or effect the other way; inactive means flat fitted curve, though single readings scatter.

Legend:
Test in all cases: Primary qHTS to identify gynecologic anti-cancer compounds using libraries of approved drugs and bioactive compounds (AID 1345084); further: nearly all actives have a fitted effect of over 55% in size
Settings in all cases: Gynecologic cancer cell panel viability, ATPlite luminescence, 48 h; series mostly up to 57.5 µM
[1] = system: OV90
Summary of the method: (§1)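 Luminescence from the ATPlite ATP-monitoring reagent indicates viable cell number; lower signal means cytotoxicity. Cells received compound 16 h after seeding and were exposed for 48 h across five concentrations.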

[2] = system: PA-1
Summary of the method: as §1

[3] = system: SKOV3
Summary of the method: as §1

[4] = system: Tov-21-G
Summary of the method: as §1

[5] = system: Tov112D
Summary of the method: as §1
On the % scale 0 is the no-effect control and ±100 the full control effect.

C=C/C=C/[C@@H]1OC[C@H](/C=C/C=C/C)[C@H]1O
inactive: Potency [1] | Potency [2] | Potency [3] | Potency [4] | Potency [5]

C=C1CC23CC1(O)CCC2C1=CC2OC(=O)C(C)(C2O)C1C3C(=O)O (stereo not given)
inactive: Potency [1] | Potency [2] | Potency [3] | Potency [4] | Potency [5]

C=C1[C@H]2[C@H](O[C@@H]3O[C@H](COC(=O)/C=C/c4cc(OC)c(O)c(OC)c4)[C@@H](O)[C@H](O)[C@H]3O)OC=C(C(=O)O)[C@H]2C[C@@H]1O
inactive: Potency [1] | Potency [2] | Potency [3] | Potency [4] | Potency [5]

CC1(C)CC2C(O)C3=C(CC(C)(O)C2C1)C(=O)OC3O (stereo not given)
inactive: Potency [1] | Potency [2] | Potency [3] | Potency [4] | Potency [5]

COc1cc(C2c3cc(O)c(OC)cc3CC(CO)C2CO)ccc1O (stereo not given)
inactive: Potency [1] | Potency [2] | Potency [3] | Potency [4] | Potency [5]

C[C@@H]1O[C@@H](O[C@H]2[C@H](O[C@H]3CC[C@@]4(C)C(CC[C@]5(C)C4CC=C4C6CC(C)(C)CC[C@]6(C(=O)O[C@@H]6O[C@H](CO[C@@H]7O[C@H](CO)[C@@H](O[C@@H]8O[C@@H](C)[C@H](O)[C@@H](O)[C@H]8O)[C@H](O)[C@H]7O)[C@@H](O)[C@H](O)[C@H]6O)CC[C@]45C)[C@]3(C)CO)OC[C@H](O)[C@@H]2O)[C@H](O)[C@H](O)[C@H]1O (stereo not given in full)
inactive: activity change, negative = cytotoxicity [1] -14.8% [at 6.55 µM] | activity change, negative = cytotoxicity [2] -4.46% [at 6.55 µM] | activity change, negative = cytotoxicity [3] -11.7% [at 6.55 µM] | activity change, negative = cytotoxicity [4] 8.28% [at 6.55 µM] | activity change, negative = cytotoxicity [5] -13.6% [at 6.55 µM]
